An excerpt weighted towards active compounds, which were near 6.5% of everything screened.
Abs 340nm = absorbance at 340 nm; 65,000 tested, under 10 active; compound absorbance at 340 nm, fold over control; fold change at 10 µM; AID 708;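 active = at 10 µM dose, initial 340 nm absorbance at least 2 fold that of control wells; inactive = change under 2 fold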;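 note: initial absorbance extrapolated from kinetic A340 decline of NADH oxidation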
Fluor 339 460 = intrinsic fluorescence of library compounds, ex339/em460 – biochemical, MLSMR library, data from DPM-DC assay, artefact control, profiling panel. 65,000 compounds, 5.5% hits. compound autofluorescence, ex339/em460 nm, NADH buffer; active compounds read high; 1 = no-compound wells, NADH background. fluorescence fold increase at 10 µM;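 active = at 10 µM, mean starting fluorescence two-fold or more over control wells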;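 note: signal is the first read of a kinetic run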
NADH coupling = inhibition of NAD/NADH coupling enzymes, library profiling. coupled PK/LDH NADH assays, four targets. IC50, µM (doses to about 10 µM), inactives show at the top dose inhibition. 65,000 compounds, 0.02% hits. AID 774;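 active = single-dose screening hits from any of four coupled enzyme assays that gave an IC50 when retested across doses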;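 note: the DPM-DC format reads NADH fluorescence rather than 340 nm absorbance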
Spn MK inh = blocks S. pneumoniae mevalonate kinase. purified MK, PK/LDH-coupled NADH absorbance 340 nm. inhibition, % at 10 µM. 65,000 compounds, 0.48% hits;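 active = ranked among the strongest by inhibition in the single 10 µM screen, a fixed top-ranked set picked for dose follow-up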
PMK inhibit = inhibitors of Streptococcus pneumoniae phosphomevalonate kinase | inhibition, % at 10 µM | purified PMK, PK/LDH-coupled NADH absorbance 340 nm | AID 539 | 65,000 compounds, 0.49% hits;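 active = top-ranked compounds by inhibition in the single 10 µM screen, taking a fixed number of the strongest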;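 note: 0% = full reaction with DMSO carrier and 100% = background rate without enzyme reaction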
Spn DPM-DC inh = S. pneumoniae DPM-DC inhibition | purified DPM-DC, PK/LDH coupled NADH fluorescence | calls only at 10 µM | 65,000 compounds, 0.49% hits | AID 556;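 active = the 320 compounds with the highest percent inhibition in the single-dose primary screen, excluding strongly autofluorescent ones, cut at about 32% in these data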;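 note: kinetic rate of NADH fluorescence loss reporting ADP formed by the decarboxylase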
* marks the source's active call; other numbers are inactive results; i = inactive; . = no result given; + = active, no number.

SMILES	Abs 340nm	Fluor 339 460	NADH coupling	Spn MK inh	PMK inhibit	Spn DPM-DC inh
COc1ccc(-c2nnc(SCC(=O)N3CCOCC3)o2)cc1	1	1.2	1%	1	3	i
N#Cc1nc(-c2ccc(Cl)cc2)oc1NCc1ccco1	1.1	2.1*	4%	4	3	.
COc1ccccc1CNC(=O)C1CCN(S(=O)(=O)N2CC(C)CC(C)C2)CC1 (stereo not drawn)	1	0.97	12%	5	25*	i
c1coc(CNc2nc(N3CCCCC3)nc3ccccc23)c1	0.99	3.7*	13%	13	13	.
O=c1c(O)c(-c2cccs2)oc2ccccc12	1.2	3.7*	4%	8	0	.
Cc1ccc2nc(-c3ccc(NC(=O)c4ccco4)cc3)[nH]c2c1	1.1	1.1	3%	0	3	i
CS(=O)(=O)N1CCCC(C(=O)NCc2ccc(F)cc2)C1 (stereo not drawn)	0.97	1	7%	1	21	i
O=C(O)C1CCN(c2nc(-c3ccccc3)nc3c2oc2ccccc23)CC1	1.1	1.2	5%	10	6	i
O=C(Nc1cnn(Cc2ccccc2)c1)c1cc2nc(-c3ccco3)cc(C(F)(F)F)n2n1	1.1	3.3*	11%	16	5	.
Nc1ccc(C(=O)OCc2nc3ccccc3[nH]2)cc1	1	1	6%	0	16	i
CCCn1c(C)cc(=O)c2cc(NC(=O)c3cnccn3)ccc21	1	1.1	4%	0	13	i
COC(=O)c1ccccc1S(=O)(=O)N(Cc1ccco1)Cc1cc2cc(OC)ccc2[nH]c1=O	1	2.1*	15%	10	15	i
CCOc1ncccc1C(=O)OCc1cc(=O)n2c(n1)sc1ccccc12	1	1.4	8%	0	25*	i
CCCCS(=O)(=O)C(=C1Nc2ccccc2N1)S(=O)(=O)CCCC	1.1	1.2	15%	13	26*	i
Oc1cnc2ccccc2c1CN1CCOCC1	1	1.9	4%	0	0	i
Cc1ccsc1CN1CCN(c2ccccn2)CC1	1	1.1	15%	45*	0	i
Cn1cc(-c2nc3ccccc3[nH]2)c2ccccc21	1	2.1*	1%	3	0	.
CC(=O)NC(CC(C)C)C(=O)NC(=O)NCc1ccccc1 (stereo not drawn)	1	1.1	0%	0	0	i
CC(NC(=O)CSc1nc2ccccc2c(=O)n1CCCO)c1ccccc1 (stereo not drawn)	1	1.1	6%	0	18	i
Cc1cc(NC(=O)c2cc(C3CC3)on2)no1	1.1	1.1	24%	57*	0	i
CCN(CC)c1ccc(NC(=O)CN2CCN(c3ccccc3F)CC2)cc1	1	1.1	3%	4	6	i
Cc1ccc2nc3c(cc(C#N)c(=O)n3-c3nccs3)c(=O)n2c1	1.1	3.8*	9%	8	9	.
Cc1onc(-c2ccccc2Cl)c1C(=O)Nc1cccc(-c2cn3cccnc3n2)c1	1	3.5*	3%	2	10	.
N#Cc1ccc(N2CCN(C(=O)c3cccc(F)c3)CC2)c(F)c1	1	1.1	4%	6	5	i
CCOc1ncccc1C(=O)OCC(=O)c1c(N)n(C)c(=O)n(C)c1=O	1	1.1	5%	14	0	i
SMILES	Abs 340nm	Fluor 339 460	NADH coupling	Spn MK inh	PMK inhibit	Spn DPM-DC inh
CCCCCn1c(-c2ccco2)nc2nc3ccccc3nc21	1.1	3.9*	0%	0	0	.
N=c1c(S(=O)(=O)c2ccc(Cl)cc2)cc2c(=O)n3ccccc3nc2n1CCN1CCOCC1	1	5*	0%	.	0	.
CCC(=O)N(Cc1cc2cc(OC)ccc2[nH]c1=O)c1ccc(C)cc1C	1	3.1*	10%	6	15	i
O=c1[nH]c2c(cc1CNCCN1CCOCC1)c(-c1cccc(F)c1)nn2-c1ccccc1	1.1	3.5*	20%	22	12	i
CCOC(=O)c1c(NC(=O)CSc2nnc(CNC(=O)c3ccco3)n2C)sc2c1CCC2	1.1	1	7%	4	18	i
COc1ccc2oc(=O)c(-c3nnc(NCc4ccco4)s3)cc2c1	1	1.9	0%	0	1	i
O=C(NC1CCCCCCC1)c1ccc2c(c1)N(Cc1ccc(F)cc1)C(=O)CS2=O (stereo not drawn)	1.1	1.2	6%	3	15	i
NC(=O)C1CCN(C(c2ccccc2Cl)c2nnnn2Cc2ccc3c(c2)OCO3)CC1 (stereo not drawn)	0.99	0.85	11%	7	14	i
N#CC1=C(N)N(c2ccccc2)C(c2ccco2)C1(C#N)C#N (stereo not drawn)	1	2.2*	4%	12	11	.
COc1ccc(C2C=C(c3cccs3)Nc3nc(CCCO)nn32)cc1 (stereo not drawn)	1.1	3.9*	9%	0	17	.
COc1cccc(OCC(=O)Nc2c(C(=O)Nc3ccc(OC)cc3OC)oc3ccccc23)c1	1.1	5*	7%	0	13	.
Cn1nc(-c2ccc(Cl)cc2)c2cc(C(=O)NC3CC3)sc21	1.1	2.1*	3%	0	6	.
COCCNC(=O)C(C#N)c1nc2ccccc2nc1N1CCCCCC1 (stereo not drawn)	1.1	2.5*	20%	5	10	+
COc1ccc(N2CCN(C3CC(=O)NC3=O)CC2)cc1 (stereo not drawn)	1	1.1	6%	11	0	i
Clc1ccc2oc(-c3ccccc3)nc2c1	1	1.1	2%	5	0	i
O=C1N=C(c2ccccc2)C(c2ccccc2)N1 (stereo not drawn)	1.1	2.2*	5%	9	0	.
CCOC(=O)c1sc2nc(NC(=O)c3cccs3)sc2c1C	1.1	2.1*	0%	0	0	.
CC(=O)Nc1nc2n(n1)C(c1ccccc1)C=C(c1ccccc1)N2 (stereo not drawn)	1.1	1.8	12%	7	12	i
COc1ncnc2c1oc1nc(C(C)C)c3c(c12)CC(C)(C)OC3	1.1	1.1	2%	2	5	i
COc1ccc(-c2cc(C(F)(F)F)n3nc(C(=O)NCc4ccco4)cc3n2)cc1	1.1	2.2*	0%	0	0	.
Cc1cc(NC(=O)c2cc3nc(C4CC4)cc(C(F)(F)F)n3n2)no1	1.1	1.3	1%	2	2	i
CCCN(CCC)CCCNC(=O)c1cc2c(=O)n(C)c3ccccc3c2n1C	1.1	1.6	12%	6	11	i
COc1cc(CN2CCN(c3cccc(C)c3C)CC2)cc(OC)c1O	1.1	1.1	17%	51*	0	i

Screening data (PubChem BioAssay)
